# Assay results published in PubChem BioAssay (NCATS).
# Several values for one entry are separate records, joined by “and”; a condition that tells them apart may be missing. Equal entries are not always repeated. A number with no mark means an inactive call. Records with an inconclusive call do not appear. A call without a number means that no potency is given here. Activity calls are given as the source filed them. Unless noted, calls come from the whole dose curve; as a rule, active = well fitted curve in the direction sought with a large enough effect; inconclusive = small, poorly fitted or top-dose-only effect, or another doubt; inactive = no such curve, though single readings can be large; an effect the other way counts as inactive or inconclusive.
# Experiments:
# [1] = qHTS to identify inhibitors of the type 1 interferon - major histocompatibility complex class I in skeletal muscle: primary screen against the NCATS LOPAC collection (AID 1347405); settings: iHSKM muscle cells, IFN-b-induced MHC-I HiBiT luminescence, 24 h; series mostly up to 45.9 µM;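 note: human myoblasts with HiBiT tag on endogenous HLA-B stimulated by IFN-beta; lytic HiBiT luminescence reporting HLA-B protein level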; note: potency is the fitted concentration of half-maximal effect
# Summary of the method: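 HLA-B HiBiT myoblasts, IFN-b 4 ng/ml, dexamethasone-free medium; compounds 7-pt 1:4.3 titration, top 46 uM final; 24 h at 37 C; Nano-Glo HiBiT lytic reagent, 10 min RT, luminescence.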
# [2] = qHTS to identify inhibitors of the type 1 interferon - major histocompatibility complex class I in skeletal muscle: primary screen against the NCATS Pharmaceutical Collection (AID 1347407); settings: human skeletal muscle cells, IFN-b-induced MHC-I HiBiT luminescence, 24 h; series mostly up to 45.9 µM;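 note: luminescence of HiBiT knocked into endogenous HLA-B as interferon-induced MHC class I level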
# Summary of the method: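 HLA-B HiBiT myoblasts, dexamethasone-free growth medium + 4 ng/ml IFN-b; compounds pinned 1 h after seeding, […] from 46 uM; 24 h, 37 C, 5% CO2; lytic HiBiT detection, 10 min RT, luminescence.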
# [3] = qHTS for inhibitors of adenylyl cyclases using a fission yeast platform: a pilot screen against the NCATS LOPAC library (AID 1347410); settings: S. pombe CHP2027, fbp1-GFP fluorescence, 18 h, yeast expressing mammalian AC9 and human GNAS; series mostly up to 57.5 µM
# Summary of the method: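 Read-out: fbp1-GFP fluorescence by laser scanning cytometry (488 nm laser), a gain of signal when AC/cAMP-PKA signalling is inhibited. Strain CHP2027 expressing AC9, GNAS and PDE4D2; compounds at up to 57 µM; 18 h, 30C.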
# [4] = molecular target: Protein phosphatase 1D (Homo sapiens) (UniProt O15297); assay: RapidFire Mass Spectrometry qHTS Assay for Modulators of WT P53-Induced Phosphatase 1 (WIP1) (AID 1347424); settings: WIP1 dephosphorylation of phosphopeptide, RapidFire MS; series mostly up to 63 µM;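 note: amount of dephosphorylated VEPPL-S-QETFS peptide product formed by WIP1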; note: potency is the fitted concentration of half-maximal effect
# Summary of the method: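 Mass-spectrometric measurement of dephosphorylated peptide after a 5 min room-temperature reaction of 10 nM WIP1 with 2 uM phosphopeptide, following 1 h compound preincubation in 30 mM MgCl2 buffer.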
# [5] = molecular target: Protein phosphatase 1D (Homo sapiens) (UniProt O15297); assay: Rhodamine-PBP qHTS Assay for Modulators of WT P53-Induced Phosphatase 1 (WIP1) (AID 1347425); settings: recombinant WIP1, Rhodamine-PBP phosphate fluorescence, real-time; series mostly up to 57.5 µM
# Summary of the method: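 Read-out: Rhodamine-PBP fluorescence (ex 525/em 598 nm) for released Pi, read each minute for 11 min after adding 10 uM VEPPL-pS-QETFS; signal taken as f1 minus pre-substrate f0. Enzyme 5 nM WIP1 with 1 hr room-temperature compound preincubation.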
# [6] = Validation qHTS assay for inhibitors of Activation Induced Cytidine Deaminase (AID): UDG Counterscreen signal (AID 1347427); settings: biochemical UDG counterscreen, fluorescence signal; series mostly up to 115 µM
# Summary of the method: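 Fluorescence at 560 nm excitation, 665 nm emission reports UDG signal after 250 mM NaOH (2x) addition and 30 min. Enzymes (AID 1 uM, UDG 2 U/mL, at 4/3x) preincubated 10 min with compound, then 4 h with 4x 250 nM DJC20/DJC23 substrate at room temperature.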
# [7] = molecular target: Single-stranded DNA cytosine deaminase (Homo sapiens) (UniProt Q9GZX7); assay: Validation qHTS assay for inhibitors of Activation Induced Cytidine Deaminase (AID): AID signal (AID 1347429); settings: Recombinant AID, FRET ssDNA deamination with UDG, fluorescence; series mostly up to 115 µM
# Summary of the method: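 AID+UDG coupled FRET deamination; cpds up to 114 uM final; DJC20/DJC23 substrate, 4 hr RT; NaOH stop, 30 min RT; read Ex 540/Em 590.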
# [8] = Primary qHTS for inhibitors of La Crosse Virus (LACV) - induced cell death in SH-SY5Y cells (AID 1508616); settings: SH-SY5Y LACV cytopathicity rescue, ATP luminescence, 6 d; series mostly up to 4.29 µM;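 note: top concentration of the series differs between compounds; higher means more rescue of cells from virus-induced death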
# Summary of the method: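 Cytopathicity rescue screen: compounds pinned onto SH-SY5Y cells, which are then infected with LACV (MOI 0.01) and held 6 days at 37C. Percent activity is scaled between infected DMSO control and uninfected DMSO control.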
# [9] = molecular target: Calcium and integrin-binding protein 1 (Homo sapiens) (UniProt Q99828); assay: Primary qHTS for Identification of Calcium Integrin Binding Protein 1 (CIB1) Competitor (AID 1508620); settings: CIB1-GST / FITC-alphaIIb peptide fluorescence polarization; series mostly up to 57.7 µM;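 note: GST tagged CIB1 binding a fluorescein labelled alphaIIb integrin peptide tracer; top concentration of the series differs between compounds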
# Summary of the method: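 Fluorescence polarization competition: CIB1-GST (1 uM final) preincubated with compound 15 min at room temperature, then FITC-labeled alphaIIb peptide (100 nM final) added for another 15 min. Polarization read at Ex 480/Em 540.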
# [10] = A High-Content qHTS Against Drug Library for the Identification of Small Molecules that Inhibit DYT1 Early Onset Primary Dystonia-Associated Cell Pathology (AID 1645839; calls by dose curve); settings: HEK293 Flp-In EGFP-delE TorsinA, punctate imaging, 48 h; series mostly up to 46.1 µM
# Summary of the method: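 Induced EGFP-delE TorsinA cells are imaged after 48 h of compound treatment. Punctate fusion-protein distribution gives the %pathology value, while nuclei counts flag toxicity. Wild-type EGFP-hTOR1A cells define the normal pattern.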
# [11] = qHTS to identify inhibitors of the type 1 interferon - major histocompatibility complex class I in skeletal muscle: primary screen against the NCATS Mechanism Interrogation Plate v5.0 (MIPE) Libary (AID 1347411); settings: iHSKM cells + IFN-b, HiBiT-tagged MHC-I luminescence, 24 h; series mostly up to 45.8 µM; note: nearly all actives have a fitted effect of over 65% in size; note: potency is the fitted concentration of half-maximal effect
# Summary of the method: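 HLA-B HiBit myoblasts, dexamethasone-free medium + 4 ng/ml IFN-b, 24 h compound, 11-pt 1:3 from 46 uM final. Readout: Nano-Glo HiBiT lytic luminescence after 10 min lysis, RT.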
# [12] = molecular target: Calcium and integrin-binding protein 1 (Homo sapiens) (UniProt Q99828); assay: Confirmatory qHTS for Identification of Calcium Integrin Binding Protein 1 (CIB1) Competitor (AID 1508617); settings: CIB1 binding competition assay, biochemical qHTS; series mostly up to 114 µM; note: potency is the fitted concentration of half-maximal effect; nearly all actives have a fitted effect of over 65% in size
# Summary of the method: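 Fluorescence polarization competition: CIB1-GST (1 uM final) in 5 mM HEPES pH 7.4, 125 mM NaCl, 5 mM CaCl2, 0.01% Tween20 preincubated 15 min RT with compound (up to 114 uM), then FITC-alphaIIb peptide (100 nM) added, 15 min RT.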
# [13] = Primary qHTS for small molecule stabilizers of the endoplasmic reticulum resident proteome: Secreted ER Calcium Modulated Protein (SERCaMP) assay (AID 1508630); settings: SH-SY5Y GLuc-SERCaMP (Gaussia luciferase released on ER calcium loss) secretion, thapsigargin, luminescence; series mostly up to 38.4 µM
# Summary of the method: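 The SH-SY5Y reporter protocol was run at 3 concentrations up to 38.3 uM (primary) or 11 concentrations (follow-up): 16 h compound, 100 nM thapsigargin for 4 h, then extracellular luciferase luminescence.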
# [14] = molecular target: Calcium and integrin-binding protein 1 (Homo sapiens) (UniProt Q99828); assay: Validation qHTS for Identification of Calcium Integrin Binding protein 1 (CIB1) Competitor (AID 1508618); settings: CIB1-GST / FITC-alphaIIb peptide fluorescence polarization; series mostly up to 114 µM
# Summary of the method: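 CIB1-GST (1 uM final) in 5 mM HEPES pH 7.4, 125 mM NaCl, 5 mM CaCl2, 0.01% Tween20 was preincubated 15 min at room temperature with compound (up to 114 uM), then FITC-alphaIIb peptide (100 nM) added for 15 min; fluorescence polarization read.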
# [15] = Counterscreen qHTS for small molecule stabilizers of the endoplasmic reticulum resident proteome: GLuc-NoTag assay (AID 1508627); settings: Gaussia luciferase NoTag secretion counterscreen, luminescence, thapsigargin 100 nM for final 4 h; series mostly up to 76.4 µM
# Summary of the method: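 Secreted GLuc lacking the SERCaMP modification is measured in SH-SY5Y cells exposed to compound for 19 h and then to thapsigargin (100 nM, 4 h) to deplete ER calcium; hits retested at 11 concentrations, up to 76.6 uM.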
# [16] = Cell Viability qHTS for small molecule stabilizers of the endoplasmic reticulum resident proteome (AID 1508629); settings: cell viability counter-screen, 100 nM thapsigargin for final 4 h;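 note: human SH-SY5Y neuroblastoma cells carrying the GLuc-SERCaMP reporter; compound exposure about 46 h in total before the viability read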
# Calcium and integrin-binding protein 1 (Homo sapiens), sequence (Q99828 whole entry, looked up): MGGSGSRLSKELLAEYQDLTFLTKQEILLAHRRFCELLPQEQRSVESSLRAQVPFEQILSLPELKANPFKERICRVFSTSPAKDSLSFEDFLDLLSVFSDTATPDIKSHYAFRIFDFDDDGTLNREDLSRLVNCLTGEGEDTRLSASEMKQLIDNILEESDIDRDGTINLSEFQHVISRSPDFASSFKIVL
# Protein phosphatase 1D (Homo sapiens), sequence (O15297 whole entry, looked up): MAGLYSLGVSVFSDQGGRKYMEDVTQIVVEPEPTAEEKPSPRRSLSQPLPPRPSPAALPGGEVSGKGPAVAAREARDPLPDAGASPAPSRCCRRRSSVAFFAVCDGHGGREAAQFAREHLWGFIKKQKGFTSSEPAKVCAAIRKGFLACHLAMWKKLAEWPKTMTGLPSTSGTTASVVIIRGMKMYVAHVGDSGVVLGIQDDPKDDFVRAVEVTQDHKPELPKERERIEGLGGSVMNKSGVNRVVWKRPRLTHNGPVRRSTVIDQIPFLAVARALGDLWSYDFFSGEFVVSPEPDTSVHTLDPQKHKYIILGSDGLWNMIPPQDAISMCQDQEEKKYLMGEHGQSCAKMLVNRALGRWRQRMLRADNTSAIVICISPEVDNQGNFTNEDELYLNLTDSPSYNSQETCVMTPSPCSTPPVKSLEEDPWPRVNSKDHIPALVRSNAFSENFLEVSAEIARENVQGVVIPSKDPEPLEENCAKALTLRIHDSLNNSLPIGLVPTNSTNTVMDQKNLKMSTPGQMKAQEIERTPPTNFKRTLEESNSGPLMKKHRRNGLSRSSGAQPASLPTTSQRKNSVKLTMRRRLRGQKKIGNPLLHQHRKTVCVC
# Single-stranded DNA cytosine deaminase (Homo sapiens), sequence (Q9GZX7 whole entry, looked up): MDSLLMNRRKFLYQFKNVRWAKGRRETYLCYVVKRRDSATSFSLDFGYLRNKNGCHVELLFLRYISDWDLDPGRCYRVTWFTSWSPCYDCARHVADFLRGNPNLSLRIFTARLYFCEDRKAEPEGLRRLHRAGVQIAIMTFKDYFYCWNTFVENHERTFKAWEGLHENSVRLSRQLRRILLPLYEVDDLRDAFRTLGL
smiles,measurement,setting,value
O=C1CCC(N2C(=O)c3ccccc3C2=O)C(=O)N1 (stereo unspecified),Potency,[1],inactive
same,outcome,[2],inactive
same,outcome,[3],inactive
same,Potency,[4],inactive
same,outcome,[5],inactive
same,outcome,[6],inactive
same,Potency,[7],inactive
same,outcome,[8],inactive
same,outcome,[9],inactive
same,Potency,[10],inactive
CCc1cncnc1N1CCN(Cc2nc3ccc(C(F)(F)F)cc3[nH]2)CC1,Potency,[1],inactive
same,outcome,[3],inactive
same,outcome,[9],inactive
Cc1cc2c(C(C)C)c(O)c(O)c(C=O)c2c(O)c1-c1c(C)cc2c(C(C)C)c(O)c(O)c(C=O)c2c1O,outcome,[2],inactive
same,outcome,[3],inactive
same,Potency,[11],23.4 µM (active)
same,Potency,[4],3.98 µM (active)
same,outcome,[6],inactive
same,outcome,[8],inactive
same,Potency,[12],3.16 µM (active) and 28.2 µM (active)
C1COC(NC(C2CC2)C2CC2)=N1,Potency,[1],inactive
same,outcome,[3],inactive
same,Potency,[11],inactive
same,Potency,[4],inactive
same,outcome,[6],inactive
same,outcome,[8],inactive
same,outcome,[9],inactive
same,Potency,[13],inactive
same,Potency,[10],inactive
CS(=O)(=O)c1cccc(CNc2nc(Nc3ccc4c(c3)CCC(=O)N4)ncc2C(F)(F)F)c1,Potency,[1],5.62 µM (active)
same,outcome,[3],inactive
same,outcome,[9],inactive
Cc1cccc(-c2[nH]c(C(C)(C)C)nc2-c2ccc3nccnc3c2)n1,Potency,[1],inactive
same,outcome,[3],inactive
same,Potency,[11],inactive
same,outcome,[6],inactive
same,outcome,[8],inactive
same,outcome,[9],inactive
same,Potency,[13],inactive
O=NN(CCCl)C(=O)NCCCl,Potency,[1],inactive
same,outcome,[2],inactive
same,outcome,[3],inactive
same,Potency,[4],inactive
same,outcome,[5],inactive
same,outcome,[6],inactive
same,outcome,[8],inactive
same,outcome,[9],inactive
same,Potency,[13],inactive
Cc1ccccc1C(OCCN(C)C)c1ccccc1 (stereo unspecified),Potency,[1],inactive
same,outcome,[2],inactive
same,outcome,[3],inactive
same,Potency,[4],inactive
same,outcome,[5],inactive
same,outcome,[6],inactive
same,outcome,[8],inactive
same,Potency,[14],inactive
same,outcome,[9],inactive
same,Potency,[15],inactive
same,Potency,[13],inactive
same,Potency,[10],inactive
CCC(C)N(C)C(=O)c1cc2ccccc2c(-c2ccccc2Cl)n1 (stereo unspecified),Potency,[1],inactive
same,outcome,[3],inactive
same,outcome,[6],inactive
same,outcome,[8],inactive
same,Potency,[13],inactive
Cc1oncc1C(=O)Nc1ccc(C(F)(F)F)cc1,outcome,[3],inactive
same,Potency,[11],18.6 µM (active)
same,Potency,[4],inactive
same,outcome,[5],inactive
same,outcome,[6],inactive
same,outcome,[8],inactive
same,Potency,[13],inactive
same,Potency,[10],inactive
NCCCC(N)(C(=O)O)C(F)F (stereo unspecified),Potency,[1],inactive
same,outcome,[2],inactive
same,outcome,[3],inactive
same,Potency,[4],inactive
same,outcome,[5],inactive
same,outcome,[6],inactive
same,outcome,[8],inactive
same,Potency,[13],inactive
same,Potency,[10],inactive
NS(=O)(=O)c1cc2c(cc1Cl)NC=NS2(=O)=O,Potency,[1],inactive
same,outcome,[2],inactive
same,outcome,[3],inactive
same,Potency,[4],inactive
same,outcome,[5],inactive
same,outcome,[6],inactive
same,outcome,[8],inactive
same,outcome,[9],inactive
same,Potency,[13],inactive
CC(C)NCC(O)COc1ccc(COCCOC(C)C)cc1 (stereo unspecified),Potency,[1],inactive
same,outcome,[2],inactive
same,outcome,[3],inactive
same,Potency,[4],inactive
same,outcome,[5],inactive
same,outcome,[6],inactive
same,outcome,[8],inactive
same,outcome,[9],inactive
same,Potency,[13],inactive
same,Potency,[10],inactive
Cc1c(C)c2c(c(C)c1O)CCC(C)(COc1ccc(CC3SC(=O)NC3=O)cc1)O2 (stereo unspecified),outcome,[2],inactive
same,outcome,[8],inactive
same,outcome,[9],inactive
COc1ccc2nc(S(=O)Cc3ncc(C)c(OC)c3C)[nH]c2c1 (stereo unspecified),outcome,[2],inactive
same,Potency,[11],inactive
same,Potency,[4],inactive
same,outcome,[5],inactive
same,outcome,[8],inactive
same,Potency,[12],39.8 µM (active)
same,outcome,[9],inactive
same,Potency,[15],inactive
same,max response,[16],-2.62%
same,Potency,[13],inactive
same,Potency,[10],inactive
CCOC(=O)C1=C[C@]2(CC)CCCN3CCc4c(n1c1ccccc41)[C@@H]32,Potency,[1],inactive
same,outcome,[2],inactive
same,outcome,[3],inactive
same,Potency,[4],inactive
same,outcome,[5],inactive
same,outcome,[6],inactive
same,Potency,[7],inactive
same,outcome,[8],inactive
same,Potency,[14],inactive
same,Potency,[13],inactive
same,Potency,[10],inactive
Cc1ccc(-n2nc(C(C)(C)C)cc2NC(=O)Nc2ccc(OCCN3CCOCC3)c3ccccc23)cc1,outcome,[2],inactive
same,Potency,[11],inactive
same,outcome,[5],inactive
same,outcome,[8],inactive
same,outcome,[9],inactive
same,Potency,[13],inactive
Clc1cccc(Cl)c1NC1=NCCN1,Potency,[1],inactive
same,outcome,[2],inactive
same,outcome,[3],inactive
same,Potency,[4],inactive
same,outcome,[5],inactive
same,outcome,[6],inactive
same,outcome,[8],inactive
same,outcome,[9],inactive
same,Potency,[10],inactive
